The list is not random: actives were taken first. Their share in the collection is about 1.6%.
p53ts 39C kill – kills p53ts cells at the nonpermissive temperature. H1299-p53A138V viability at 39C, ATP luminescence, 24 h. Potency, µM (series often up to 46.1 µM), inactives show top-dose activity change, negative = cell killing, hits mostly cytotoxic. 1.5% of 130,000 active; also: % is scaled to controls: 0 for no effect and ±100 for the full control effect; nearly all actives have a fitted effect of over 55% in size
Imprint erasure – genomic imprint erasure induction; mouse ES Peg3-LacZ reporter, beta-gal luminescence, 40 h; Potency, µM (highest dose often 60.7 µM), inactives show at the top dose activity change, positive = activation, most hits filed as activators; 0.02% of 110,000 active
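Gelatin-coated wells received 300 freshly trypsinized female ES cells with a Peg3LacZ-Neo reporter on the maternal allele, then incubated 40 hours at 37C. BetaGlo was added for 5 minutes at room temperature before a single luminescence read.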
p53ts 32C tox – p53ts cell cytotoxicity, permissive temperature | 0.93% of 130,000 active | Potency, µM (doses to about 46.1 µM), for inactives: at the top dose activity change, negative = cytotoxicity, actives largely listed as cytotoxic | H1299-p53A138V at 32C, ATP luminescence viability, 24 h;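 also: 0% = DMSO and -100% = full killing by reference compound; nearly all actives have a fitted effect of over 55% in size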
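Viability by ATPlite luminescence after 24 h compound treatment (up to 46 uM) at the permissive 32C. Cells are H1299 carrying p53 A138V. Scale runs from DMSO basal to 100 uM tamoxifen as full kill; AC50 from Hill fits.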
The depositor's hits bear a star; ? = inconclusive; / = not tested or not shown; [ ] = dose if it differs, or a comment. Calls follow the shape of the dose curve; as a rule, active = well fitted curve in the direction sought with a large enough effect; inconclusive = small, poorly fitted or top-dose-only effect, or another doubt; inactive = no such curve, though single readings can be large; an effect the other way counts as inactive or inconclusive. Potency is read from the fitted curve at half-maximal effect.

SMILES	p53ts 39C kill	Imprint erasure	p53ts 32C tox
O=S(=O)(c1ccc(Oc2ccc(S(=O)(=O)N3CCOCC3)cc2)cc1)N1CCOCC1	-0.9%	-9.9%	-7.5%
Cc1ccc(-n2c(=O)c3ccc(C(=O)NCc4ccco4)cc3n(Cc3ccccc3Cl)c2=O)cc1	21.9%	14.4%[10.9 µM]	1.5%
CNC(=O)CCc1nc(-c2ccc(C(C)(C)C)cc2)no1	?	-26.4%	12.6µM*
CC(C)Sc1ncc(Cl)c(C(=O)Nc2nnc(C(C)C)s2)n1	-26.9%	-5.2%[10.9 µM]	6.2%
Oc1c(I)cc(Cl)c2cccnc12	7.94µM*	-31.3%	?
Cc1ccc(C(C)C)c(OCC(=O)Nc2ccc(Cl)cn2)c1	-4.9%	-19.0%	0.5%
CCCCN(CCCC)CC(O)Cn1cc(/C=C/C(=O)c2ccccc2)c2ccccc21 (centres undefined)	?	-14.3%[10.9 µM]	?
Cc1ccc(NS(=O)(=O)c2ccc3nc(-c4ccccc4)[nH]c3c2)cc1Cl	12.6µM*	-14.8%[10.9 µM]	?
COc1ccccc1CNC(=O)c1ccc(Cn2c(SCc3ccccc3)nc3cccnc32)cc1	/	/	1.7%
CCc1ccc(S(=O)(=O)Nc2cccc(-c3ccc(OC)nn3)c2)s1	-9.0%	-7.9%[10.9 µM]	-12.1%
COc1ccc(CNc2nc(-c3ccc(N(C)C)cc3)nc3ccccc23)c(OC)c1	15.8µM*	-33.3%	12.6µM*
O=C(Nc1ccc(-c2noc(CCc3ccccc3)n2)cc1)c1ccco1	10µM*	-61.1%	?
Cc1ccc(NC(=O)c2ccc3c(=O)n4nc(Nc5ccccc5C)sc4nc3c2)cc1C	38.4%	8.5%[10.9 µM]	12.6µM*
CCc1ccc(C(=O)c2cn(CC(=O)Nc3ccc(F)cc3)c3ccc(OC)cc3c2=O)cc1	-9.4%	-11.0%[10.9 µM]	-12.8%
CNC(=O)c1c(NC(=O)c2ccc(S(=O)(=O)N3CCCCC3)cc2)sc2c1CCC2	-7.7%	2.9%[10.9 µM]	4.7%
CN1/C(=C\C(=O)c2cccs2)Sc2ccccc21	10µM*	-86.2%	10µM*
CN1CCN(c2ncc3nc(CCc4ccccc4)c(=O)n(CCc4ccccc4)c3n2)CC1	?	-10.7%	?
COCCn1c(-c2ccc(Cl)cc2)cnc1SCC(=O)NCc1cccs1	25.1µM*	-11.8%	?
Cc1ccc(C)c(CNC(=O)c2cnc3sc(N4CCCC4)nn3c2=O)c1	4.3%	7.1%[10.9 µM]	-8.9%
COCCCn1c(=O)c2sccc2n2c(CCCC(=O)NC3CCC(C)CC3)nnc12 (centres undefined)	-1.8%	-20.0%[10.9 µM]	0.2%
CCOc1ccc(Nc2cc(C)c(C#N)c3nc4ccccc4n23)cc1	2.5%	-12.4%[10.9 µM]	5.9%
Cc1ccc(-n2ncc3c(NC4CCCC4)ncnc32)cc1	?	-20.5%[10.9 µM]	12.6µM*
CCOc1ccc(NC(=O)c2nccnc2CO)cc1	10µM*	-88.5%	12.6µM*
COc1ccc(NC(=O)Cn2c(=O)n(-c3ccccc3)c(=O)c3ccc(C(=O)NCc4ccc5c(c4)OCO5)cc32)cc1	27.4%	-4.0%[10.9 µM]	?
CCN(CC)c1nc(-c2ccc(C(C)(C)C)cc2)nc2ccccc12	12.6µM*	-10.6%[10.9 µM]	12.6µM*
SMILES	p53ts 39C kill	Imprint erasure	p53ts 32C tox
CCCCN(C)CCNC(=O)c1c2c(nc3ccccc13)C(=O)N(C1CCCCC1)C2	-1.9%	-16.5%[10.9 µM]	-1.7%
CN(C)c1ccc(-c2nc(Nc3ccncc3)c3ccccc3n2)cc1	7.94µM*	/	10µM*
CCOc1ccc(NC(=O)c2ccccc2CO)cc1	?	-62.9%	?
CCOC(=O)c1ccc(NC(=O)c2sc3ccccc3c2Cl)cc1	-23.5%	-14.4%[10.9 µM]	0.3%
Cc1cccc(CSc2nc3cccnc3n2Cc2ccc(C(=O)NCc3ccco3)cc2)c1	/	/	-18.4%
Cc1cc(NS(=O)(=O)c2ccc3nc(-c4ccccc4)[nH]c3c2)ccc1Br	?	-8.7%[10.9 µM]	18.2%
CCC(C)OC(=O)/C(C#N)=C\c1ccc(-c2cccc(C(F)(F)F)c2)o1 (centres undefined)	-4.5%	-8.9%[10.9 µM]	0.7%
COCCn1c(C)cc(O)c(C(c2ccccc2OC)N2CCCCC2)c1=O (centres undefined)	0.5%	-3.1%[10.9 µM]	9.2%
CCN(c1ccccc1)S(=O)(=O)c1nnc(NC(=O)c2ccco2)s1	1.26µM*	-34.8%[10.9 µM]	?
OCc1ccccc1OCCOc1ccc(Cl)c2cccnc12	-22.0%	-13.1%	-26.2%
CC1N/C(=C\C(=O)c2ccccc2)N(O)C1(C)C (centres undefined)	12.6µM*	-19.4%	10µM*
COc1c(N2C[C@@H]3CCCN[C@H]3C2)c(F)cc2c(=O)c(C(=O)O)cn(C3CC3)c12	9.6%	-7.7%	9.2%
COc1cccc(N2CCN(c3ncc4c(n3)CCN(Cc3ccc(Br)cc3)C4)CC2)c1	-23.1%	-10.9%[10.9 µM]	-12.0%
COCCCNC(=O)c1ccc(-n2c(-c3ccccc3)cc3c2CCC(C)C3)cc1 (centres undefined)	?	?	-2.8%
COc1cccc(Cn2c(=O)n(CCc3ccccc3)c(=O)c3c2c2cc(OC)ccc2n3C)c1	-2.5%	6.2%[10.9 µM]	0.6%
COc1ccc(CNC(=O)CCc2c(C)nc3c(c2C)c(=O)n(C)c(=O)n3C)cc1	-14.0%	-7.3%[10.9 µM]	4.3%
CCCCN(C)CC(O)Cn1cc(/C=C/C(=O)c2ccc(OCC)cc2)c2ccccc21 (centres undefined)	5.01µM*	-2.2%[10.9 µM]	15.8µM*
O=C(NCCc1ccccc1)c1ccc(CSc2nc3cccnc3n2Cc2ccc(F)cc2)cc1	/	/	15.0%
CCOc1ccccc1NC(=O)Nc1ccc2nc(N3CCN(C)CC3)cc(C)c2c1	10µM*	-7.8%[10.9 µM]	?
Cc1ccnc(NC(c2ccccc2F)c2ccc3cccnc3c2O)c1 (centres undefined)	?	-9.7%[10.9 µM]	-12.4%
CN(Cc1ccccc1)c1ccc(-c2nc(-c3ccccn3)no2)cc1[N+](=O)[O-]	-7.6%	-4.4%[10.9 µM]	5.4%
Cc1cccc(NC(=O)Cn2cc(C(=O)c3ccco3)c3ccccc32)c1C	-4.5%	-17.4%[10.9 µM]	-1.7%
Cc1ccc(Cl)cc1-n1ncc2c(N3CCCCCC3)ncnc21	?	-14.8%[10.9 µM]	-10.3%
COc1ccc(-c2nc(Cn3c(SCc4cccc(F)c4)nc4ccncc43)c(C)o2)cc1OC	-10.2%	-23.2%	-14.5%
COc1cccc2cc(C(C)=O)c(=O)oc12	0.6%	-2.7%	9.0%
SMILES	p53ts 39C kill	Imprint erasure	p53ts 32C tox
COc1cccc(CNC(=O)c2cc(S(=O)(=O)N3CCCCC3)cn2C)c1	-11.9%	5.9%[10.9 µM]	6.6%
COc1ccc(-c2cccc(NS(=O)(=O)c3cccs3)c2)nn1	-11.4%	-14.9%[10.9 µM]	-5.3%
COC(=O)c1ccc(CSc2nc3ccncc3n2Cc2ccc(F)cc2)cc1	-21.4%	-11.2%[10.9 µM]	-7.0%
CCc1nn(CC(=O)NCc2ccccc2)c(=O)c2cccn12	20µM*	-15.6%[10.9 µM]	-24.2%
O=C(Nc1ccccn1)c1cc2ccccc2o1	5.01µM*	/	4.47µM*
CCOc1ccc(NC(=O)CCNS(=O)(=O)c2ccc3c(c2)CCCC(=O)N3)cc1	10.9%	-3.0%[10.9 µM]	-2.3%
O=C(CN1C(=O)COc2ccc(S(=O)(=O)NC3CCCC3)cc21)Nc1ccc(Cl)cc1F	/	/	10.2%
Cc1ccc(Nc2ncnc3c2cnn3-c2ccc(C)cc2)cc1	2.4%	-6.6%[10.9 µM]	8.4%

Source: PubChem BioAssay (National Center for Advancing Translational Sciences (NCATS))
